Experimental findings from PubChem BioAssay AID2315 (National Center for Advancing Translational Sciences (NCATS), 2010) are described below.

In general, inhibition refers to the drop in the measured response relative to a control, in per cent.

About 27,000 (9.3%) of roughly 290,000 compounds were called active. Shown is part of a subset that was picked to be rich in actives. Unmarked numbers belong to inactive results. No stated cut-off is given here; in the data, active means inhibition mostly above about 28% (no sharp cut-off); inactive means mostly below about 43%.

A short description of the assay: A qHTS for Small Molecule Inhibitors of Shiga Toxin. Further: 0% is about no effect. Conditions: Vero cells, Shiga toxin protein synthesis inhibition reporter; at 38.7 µM, hits give high values. On the technique in general: In qHTS, concentration-response curves come from the screen itself.
With `COc1ccc(Oc2c(Cl)cnn(-c3ccccc3)c2=O)cc1`, the inhibition is -10.6%.
Take `CN(CC(=O)NCCN1CCOCC1)S(=O)(=O)c1ccc(F)cc1`: the inhibition is -3.65%.
The value for `COc1cccc(Cn2cc(/C=N/NC(=O)c3cc(O)cc(O)c3)c3ccccc32)c1` was -3.1%; that for `O=C(CN1CCN(c2ccc(Cl)cc2)CC1)c1ccccc1` was 12.6%.
To `O=C(NC(=S)Nc1ccc(Cl)c(C(=O)O)c1)c1cncc(Br)c1` belongs 14.6%; to `COc1ccc(OC)c(NC(=O)c2ccc3c(c2)C(=O)N(c2ccc(OC(C)=O)cc2)C3=O)c1`, -4.38%.
To `CC(C)c1ccc(/C=C/C(=O)NNC(=O)c2cccnc2)cc1` belongs 0.769%.
Consider `O=C(COc1ccc([N+](=O)[O-])cc1)Nc1cccc(C(=O)Nc2ccccc2C(=O)O)c1`, for which the inhibition is -17.8%.
For `CCc1c(C)nc2cc(C)[nH]n2c1=O`, the inhibition was 0.52%.
As to `O=C(Nc1cccc2cccnc12)c1cccc(N2C(=O)CCC2=O)c1`, the inhibition was 30.9%.
The value for `O=C(CN1CCN(c2cccc(Cl)c2)CC1)Nc1ccc(S(=O)(=O)N2CCOCC2)cc1` was -9.51%; that for `Cn1c(CCN2CCCCCC2)nc2cc(NC(=O)Nc3ccccc3)ccc21` was 73.3% (active); that for `COc1ccc(-c2nn(-c3ccccc3)cc2C(=O)Nc2nc(CC(C)=O)ns2)cc1` was -2.47%.
To `O=C(CN1CCN(C(=O)C2CCCO2)CC1)Nc1c(Cl)cccc1Cl` (centres undefined) belongs -6.84%.
To `NS(=O)(=O)c1ccc(NC(=O)COC(=O)c2ccc(Cl)nc2)cc1` belongs -4.23%; to `CCOC(=O)N1CCN(Cc2nc(N)nc(Nc3ccc(C)cc3)n2)CC1`, 16.1%.
For `Cc1cc(O)c(NC(=O)c2ccc(C)c([N+](=O)[O-])c2)cc1C`, the inhibition was 57.7% (active).
The value for `COc1c(C(C)C)oc2cc3oc(=O)ccc3cc12` was 34%; that for `COC(=O)C(C)Oc1ccc2c(c1)O/C(=C\c1cccc(Br)c1)C2=O` (centres undefined) was -4.67%; that for `Cc1ccc(S(=O)(=O)N(CC(=O)NCc2ccco2)c2ccccc2C)cc1` was 9.67%.
To `Fc1cccc(Cl)c1COc1ccc(-c2nnco2)cc1` belongs 30.1%; to `Cc1ccc(N(Cc2cc(=O)[nH]c3ccccc23)C(=O)CCl)cc1`, -5.41%.
The value for `COC(=O)N/N=C/c1cn(CCCOc2ccc(C)cc2)c2ccccc12` was 37.2% (active).
Consider `COc1cc(CCC(=O)N2CCN(c3ccccc3Cl)CC2)cc(OC)c1OC`, for which the inhibition was -6.24%.
`CS(=O)(=O)c1ccccc1C(=O)Nc1ccc2sccc2c1`: the inhibition is -5.25%.
The value for `O=C(c1cccc(Br)c1)N1CCN(C2=NS(=O)(=O)c3ccccc32)CC1` was -5.51%; that for `Cc1ccc(Cn2cc(C(=O)NN)c(=O)c3ccc(F)cc32)cc1` was -5.32%.
The value for `Cc1cc2cc(CNC(=O)c3cccs3)ccc2[nH]1` was 21.3% (active); that for `CN(CC(=O)O)S(=O)(=O)c1ccc2oc3ccccc3c2c1` was -10.6%; that for `Cc1nc(-c2ccc(F)cc2)c(CC(=O)N2CCN(S(=O)(=O)c3ccc(F)cc3)CC2)s1` was 26.6%.
To `COC(=O)c1ccc(CNC(=O)C2CCC(=O)N(Cc3cccc(F)c3)C2)cc1` (centres undefined) belongs -2.68%.
On to `COc1ccc(/C=C/C(=O)Nc2ccc(C34CC5CC(CC(O)(C5)C3)C4)cc2)cc1OC`, for which the inhibition was 90.8% (active).
To `O=C(Cc1ccc(Cl)c(Cl)c1)Nc1ccc(SC(F)F)cc1` belongs 43% (active).
The value for `CC(=O)c1cccc(NC(=O)c2cc(C)nn2-c2ccccc2)c1` was 30.5%; that for `O=C(NC(=S)Nc1ccc(NC(=O)c2cccs2)cc1)c1ccc([N+](=O)[O-])cc1` was 36.1%.
As for `CSc1ccc(C#N)cc1NC(=O)c1cccc(Cl)c1`, the inhibition is -14.6%.
The value for `O=C(COc1ccccc1)Nc1ccc(C(=O)N2CCCC2)cc1` was 9.15%; that for `CC(=O)Nc1c2c(nn1-c1ccc(C)cc1C)CS(=O)C2` (centres undefined) was -1.19%; that for `CN(Cc1ccc2nsnc2c1)Cc1nc(Cc2cccc(F)c2)no1` was 1.39%.
The value for `Cc1ccn(CCC(=O)N2c3ccccc3CC2C)n1` (centres undefined) was -3.39%; that for `O=C(/C(=C/c1cccc(Cl)c1)c1nc2ccccc2[nH]1)c1ccccc1` was 37.9%; that for `O=C1CCC([N+](=O)[O-])C(c2ccccc2Br)N1` (centres undefined) was 4.29%.
To `S=C(NCc1cccnc1)Nc1ccc(Cl)cc1Cl` belongs 23.4%.
Turning to `CCOc1ccc(N(CC(=O)NCC2CCCO2)S(=O)(=O)c2ccc(C)cc2)cc1` (centres undefined), the inhibition is -4.82%.
As for `Cc1cc(=O)[nH]c(SCc2cccc(F)c2)n1`, the inhibition was -4.74%.
The value for `CC(CCc1ccc(O)cc1)NCc1ccc(Cl)cc1Cl` (centres undefined) was -4.82%; that for `O=c1c(-c2cccc(Cl)c2)c[nH]n1-c1ccccc1` was 77.1% (active); that for `CCn1c(SCC(=O)Nc2ccc3c(c2)OCCO3)nnc1-c1ccncc1` was 24.3%.
To `CCn1c(=S)sc2c(=O)n(CC(=O)Nc3ccc(OC)cc3)c(C)nc21` belongs -8.22%; to `Cc1cc(N=Nc2ccc3ccccc3c2)ccc1O`, 107% (active).
The value for `O=S(=O)(NC1CC1)c1ccc(F)c(F)c1` was 20.3%; that for `CCc1ccc2[nH]c(=O)c(Cc3ccccc3)c(O)c2c1` was -8.55%; that for `Cc1ccc(C(=O)NC(=S)Nc2ccc(N3CCOCC3)cc2)cc1` was 30%.
Take `CC1=C(C(=O)Nc2ccccc2)SCCO1`: the inhibition was 52.1% (active).
The value for `Cc1cc(/C=N/n2cnnc2)c(C)n1-c1cccc(C(=O)O)c1` was 26.3%; that for `COc1ccc(SCc2noc(C(=O)NCC3CCCO3)c2C(=O)O)cc1` (centres undefined) was -6.14%; that for `O=C(c1cc(-c2cccc(O)c2)on1)N1CCc2ccccc2C1` was 35.6% (active).
To `COc1cccc(NC(=O)c2cc(S(=O)(=O)N3CCc4ccccc43)cn2C)c1` belongs 7.48%.
The value for `CSc1ccc(NC(=O)/C=C/C(=O)O)cc1` was 18.3%; that for `Cc1nn(-c2ccccn2)c2c1C(c1ccncc1)C1=C(CC(C)(C)CC1=O)N2` (centres undefined) was -3.23%; that for `O=C(CNC(=O)c1cccnc1)N/N=C/c1cccnc1` was -13%.
As for `CC1CCCCC1NC(=O)c1cn(C)c2ccc(S(=O)(=O)N3CCOCC3)cc2c1=O` (centres undefined), the inhibition was -15.7%.
The value for `O=C(CN1CCN(c2ccccn2)CC1)NCc1cccs1` was -22.2%; that for `N#C[C@]1(S(=O)(=O)c2ccccc2)C[C@@H]2ON=C(c3cccc(Br)c3)[C@@H]2C1` was -6.42%; that for `Cc1cnc(C(=O)OCC(=O)N2CCc3ccccc32)cn1` was -4.93%.
The value for `CCNC(=S)N(CCN(CC)CC)Cc1cc2cc3c(cc2[nH]c1=O)OCCO3` was 37.5%; that for `Cc1nnc(NCCO)c2ccccc12` was 10.4%.
To `CCOC(=O)C(=O)Nc1nc(-c2ccccc2)c(CC)s1` belongs -12%; to `COc1ccc2c(c1)C(=C(C#N)C#N)C(=O)N2CCc1ccccc1`, 6.44%; to `O=C(CN1C(=O)c2cccnc2Oc2ccc(Cl)cc21)Nc1ccc(F)cc1`, -1.35%.
For the molecule `CC(C)(c1ccccc1)c1ccc(OCCN2CCCC2)cc1`, the inhibition was -9.76%.
To `COc1ccccc1NC(=O)c1ccc(C)s1` belongs 73.7% (active); to `CCOC(=O)C1=C(C)Nc2nc3ccccc3n2C1c1cccs1` (centres undefined), -8.56%; to `CC(C)=CCN1CCN(CCCc2ccccc2)CC1CCO` (centres undefined), -4.24%.
To `COc1cccc(CNC(=O)CCC2CCCN(C(=O)c3ccc(F)c(Cl)c3)C2)c1` (centres undefined) belongs 0.606%; to `Cc1ccc2cc(/C=N/Nc3ccc(C(=O)O)cc3)c(Cl)nc2c1`, 51.3% (active); to `Cc1ccc(-c2nc3ccccc3[nH]c2=O)cc1`, 21.4%.
In the case of `CCN(Cc1ccncc1)C(=O)CCc1ccccc1`, the inhibition was -7.55%.
To `COc1ccc(C(=O)Nc2nncs2)c(OC)c1` belongs 62.3% (active).
As to `CCn1nnnc1SCC(=O)Nc1ccc(N(C)C)cc1`, the inhibition is 44.2% (active).
As for `O=C(CSC1=Nc2ccccc2C2=NC(CC(=O)NCc3ccco3)C(=O)N12)NCc1ccco1` (centres undefined), the inhibition was -3.74%.
The value for `CC(O)c1ccc(OCCN(C)c2ccccn2)cc1` (centres undefined) was 87.4% (active); that for `CCn1c(SCC(=O)Nc2nc3ccc(OC)cc3s2)nnc1-c1ccoc1C` was 56.7%.
To `Nc1c(NCCc2ccccc2)c2ccccc2oc1=O` belongs 60.3% (active); to `CC(C)Oc1ccc(/C=N/NC(=O)c2nnn(-c3nonc3N)c2CN(C)C2CCCCC2)cc1`, -5.14%.
The value for `COc1ccc(NC(=S)N2CCC(NC(=O)c3cccc(F)c3)CC2)cc1` was -12.4%.
Consider `O=C(Nc1cccc(-c2nnc(-c3ccccc3)o2)c1)C1CCCO1` (centres undefined), for which the inhibition was 85% (active).
The value for `CCN(c1ccccc1)S(=O)(=O)c1ccc(C(=O)Nc2nccs2)cc1` was -6.9%.
For the molecule `Cc1noc(NS(=O)(=O)c2ccc(N/C=C/C(=O)c3ccccc3)cc2)c1C`, the inhibition was 71.6% (active).
Turning to `COc1ccc(OC(C)C(=O)NCCc2nc3ccccc3[nH]2)cc1` (centres undefined), the inhibition was -1.88%.
`COc1ccc(NC(=O)CCn2ccnc2)c(OC)c1`: the inhibition is -6.3%.
The value for `CCCCCCSc1nsc(N)n1` was 59.2% (active); that for `O=C(Nc1cccc(Cl)c1)C1CCCN(c2cnccn2)C1` (centres undefined) was -10.4%; that for `N/C(=N\OC(=O)/C=C/c1ccccc1)c1ccc(Br)cc1` was 6.16%.
The value for `O=C(Nc1ncc2c(n1)CC(c1ccco1)CC2=O)c1ccc(Cl)cc1` (centres undefined) was 1.6%; that for `CCN(CC)CCCNC(=O)COc1ccc2oc3c(c2c1)CCCC3` was -7.61%; that for `COc1cccc(C(=O)Nc2ccc(NC(=O)c3ccco3)cn2)c1` was 124% (active).
The value for `O=S(=O)(Cc1nnnn1-c1ccc(Br)cc1)c1ccc(F)cc1` was -1.52%.
As for `FC(F)(F)c1cnc(Oc2ccccc2-c2nnc(-c3ccc(Cl)cc3)o2)c(Cl)c1`, the inhibition is 5.98%.
